# Experimental data as given in PubChem BioAssay AID651704 (Broad Institute, 2012).
# About 1,600 (0.46%) of roughly 350,000 compounds were called active. The list comes from a sample in which actives are over-represented; it also holds similar structures and randomly drawn compounds. Unmarked numbers belong to inactive results.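 The calls were made as follows: active = every replicate reaching a set inhibition limit, whatever the replicate mean (cut at about 25% in these data); inconclusive = mean inhibition reaches that limit but some replicates miss it; inactive = the rest.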
# Target: Protein AF-9 (Homo sapiens) (UniProt P42568)
# Sequence (P42568 whole entry, looked up): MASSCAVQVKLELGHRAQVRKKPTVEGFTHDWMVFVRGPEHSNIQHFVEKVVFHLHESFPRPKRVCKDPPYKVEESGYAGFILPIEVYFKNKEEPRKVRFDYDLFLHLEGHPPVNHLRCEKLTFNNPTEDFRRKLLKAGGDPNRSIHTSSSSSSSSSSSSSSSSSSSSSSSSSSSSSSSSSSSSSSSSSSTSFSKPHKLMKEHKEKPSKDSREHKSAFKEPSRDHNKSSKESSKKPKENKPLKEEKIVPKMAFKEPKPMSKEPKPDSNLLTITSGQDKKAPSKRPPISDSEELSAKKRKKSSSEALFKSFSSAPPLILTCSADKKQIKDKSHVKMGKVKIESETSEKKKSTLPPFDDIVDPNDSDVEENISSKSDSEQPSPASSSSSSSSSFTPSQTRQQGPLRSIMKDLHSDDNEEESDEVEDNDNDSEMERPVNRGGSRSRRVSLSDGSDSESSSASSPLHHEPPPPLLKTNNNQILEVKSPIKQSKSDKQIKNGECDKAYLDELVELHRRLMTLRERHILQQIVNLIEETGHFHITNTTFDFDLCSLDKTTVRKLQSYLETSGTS
# Experiment: MLL-AF4/AF9 protein interaction blockers – biochemical, AlphaScreen, biotin-AF4 peptide, FLAG-AF9, single point, primary screen (AID 651704);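 also: 0% = plate neutral control median and 100% = total signal loss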
# Conditions: biotin-AF4 peptide binding to FLAG-AF9, at 10 µM, active compounds read high
row,SMILES,inhibition
1,Cc1ncoc1C(=O)NCC1=C(c2cccc3ccccc23)C[C@@H]2CC[C@H]1N2Cc1ccco1,3.14%
2,CCOc1cccc(=NC2CCCCC2)c2c(C)[nH]c(C)c12,31.5% (active)
3,O=C1NC(=O)N(CCc2ccc(F)cc2)C(=O)/C1=C/C=C/c1ccccc1,7.75%
4,CCOC(=O)[C@]12Cc3cc(OC)ccc3[C@H]1N(C(C)C)C(=O)c1ccccc12,-1.49%
5,COC(=O)C1=C(c2ccc(OCc3ccccc3)cc2)C[C@@H]2CC[C@H]1N2C(=O)NCc1ccc(Cl)cc1,-0.419%
6,O=C(NC[C@@H]1CC[C@H]2NC[C@H]2O1)C1CCCC1,-2.73%
7,O=C1NCN(c2ccccc2)C12CCN(C(c1cccs1)c1nnnn1C1CCCCC1)CC2 (stereo not given),8.26%
8,C[C@@H]1CN([C@H](C)CO)C(=O)CCCn2cc(nn2)CO[C@@H]1CN(C)C(=O)Oc1cccc2ccccc12,-0.246%
9,O=c1[nH]c2ccccc2n1C1CCN(C(c2ccccc2)c2nnnn2Cc2ccccc2)CC1 (stereo not given),2.84%
10,CCn1cc(CN2CCCC(C(=O)c3cccc(C(F)(F)F)c3)C2)cn1 (stereo not given),0.062%
11,O=C1NC(=O)N(Cc2ccco2)C(=O)/C1=C\c1cccn1CCOc1ccccc1,-1.69%
12,COC(=O)[C@H]1[C@H](CO)[C@H]2Cn3c(ccc(-c4ccccc4F)c3=O)[C@@H]1N2C(=O)C1CCC1,1.06%
13,CCC1(C)CC(CCNCc2ccc(N(C)C)cc2)(c2ccc(F)cc2)CCO1 (stereo not given),28.4% (active)
14,O=C(O)[C@@H]1[C@@H](CO)[C@@H]2Cn3c(ccc(-c4ccccc4F)c3=O)[C@H]1N2C(=O)c1cccnc1,1.92%
15,CSCCC(c1nnnn1C(C)(C)C)N1CCC(n2c(=O)[nH]c3ccccc32)CC1 (stereo not given),14%
16,O=c1[nH]c2ccccc2n1C1CCN(C(c2ccnc3ccccc23)c2nnnn2Cc2ccccc2)CC1 (stereo not given),-0.349%
17,COc1ccc2c(c1)NP(=S)(c1ccccc1)N2 (stereo not given),-0.621%
18,CC(C)CN1Cc2cc(N3CCCCC3)ccc2-n2nncc2C1,6.47%
19,O=C(O)COc1ccccc1/C=C1\C(=O)NC(=O)N(CCC2=CCCCC2)C1=O,51.4% (active)
20,Cc1cc2ccccn2c1C(C[N+](=O)[O-])c1c(F)cccc1Cl (stereo not given),25.5% (active)
